# PubChem BioAssay
# Results filed as inconclusive are left out. Activity calls are given as the source filed them.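 Rule for the calls, unless noted: active = normalized viability below 100% at a tested concentration; inactive = the rest.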
# Assays:
# [1] = growth inhibition of DIPG glioma cells, dose response, cell-based, SU-DIPG-XVII, MIPE5.0, CellTiter-Glo, qHTS (AID 1347060; cut-off not given, nearly all actives have AC50 up to about 26 µM); details: SU-DIPG-XVII viability, CellTiter-Glo ATP luminescence
# [2] = growth inhibition of DIPG glioma cells, dose response, cell-based, JHH-DIPG-1, MIPE4.0, CellTiter-Glo, qHTS (AID 1347062; cut-off not given, nearly all actives have AC50 up to about 27 µM); details: JHH-DIPG-1 viability, CellTiter-Glo ATP luminescence
# [3] = growth inhibition of DIPG glioma cells, dose response, cell-based, SU-DIPG-IV, MIPE4.0, CellTiter-Glo, qHTS (AID 1347063; cut-off not given, nearly all actives have AC50 up to about 30 µM;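 note: compound exposure lasted 48 hours before the viability readout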); details: SU-DIPG-IV viability, CellTiter-Glo ATP luminescence
# [4] = SU-DIPG-VI glioma cell viability, MIPE4.0 library, CellTiter-Glo luminescence, qHTS (AID 1347066; cut-off not given, nearly all actives have AC50 up to about 30 µM;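 note: cells exposed to compound for 48 hours before readout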); details: CellTiter-Glo ATP luminescence
# [5] = JHH-DIPG-1 glioma cell viability, MIPE5.0 library, CellTiter-Glo luminescence, qHTS (AID 1347067; cut-off not given, nearly all actives have AC50 up to about 26 µM;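 note: cells exposed to compound for 48 hours before readout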); details: JHH-DIPG-1 glioma viability, CellTiter-Glo ATP luminescence
# [6] = sensitizers of A549 cells to miR-34 induction, primary screen, imaging, A549 dox-inducible miR-34, nuclei and caspase counts (AID 1347080;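 active = compounds whose cell count with miR-34 switched on is under 0.7 times the count with it off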); details: A549 miR-34 inducible, Hoechst nuclei count, 48 h
# [7] = modifiers of HSF1 nuclear foci, imaging, Selleck Cancer Library (AID 1347162; in the data active = plate-normalised HSF1 focus index below about 0.46); details: human cells, at 10 µM; SSMD: measured here: HSF1 foci SSMD mean; cell count: measured here: cell number; plate-normalised HSF1 focus index: stronger effect = lower value
# [8] = survival rescue of mitochondrial mutant cells in low glucose, primary screen, MELAS cybrids, Rieske KO mouse fibroblasts, CellTiter-Glo (AID 1508586;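 active = mean z-score across replicates of 1.96 or higher in either the MELAS or the Rieske mutant cell line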;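 note: z relative to plate mean and SD of compound and empty wells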)
# [9] = ovarian cancer cell viability with rucaparib, profiling panel, oncology-focused library, rucaparib conditional (AID 1508598); details: patient-derived ovarian cancer cells, CellTiter-Glo viability, 144 h, stronger effect = lower value
# [10] = LFS_MB_P medulloblastoma growth inhibition, cell-based, chromothripsis tumors, cisplatin or BGB combos (AID 1671449; in the data active = inhibition above about 80%;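 note: cells exposed for 96 hours; 0% = vehicle DMSO and 100% = killing by high DMSO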); details: LFS_MB_P medulloblastoma cells
# [11] = HDN33 neuroblastoma growth inhibition, cell-based, chromothripsis tumors, cisplatin or BGB combos (AID 1671450; in the data active = inhibition above about 80%;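 note: cells exposed to compound for four days; 0% = vehicle DMSO and 100% = cell killing by high DMSO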); details: HDN33 neuroblastoma cells, stronger effect = higher value
# [12] = ICB984 medulloblastoma cell growth inhibition, synergistic combos for chromothripsis tumors, cisplatin or BGB combos (AID 1671451; call rule not given here;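 note: cells exposed for 96 hours before readout; 0% = vehicle DMSO and 100% = killing by high DMSO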); details: ICB984 medulloblastoma cells, drug combinations, stronger effect = higher value
# [13] = HTB85 osteosarcoma cell growth inhibition, synergistic combos for chromothripsis tumors, BGB or cisplatin IC20 combos (AID 1671453; in the data active = inhibition above about 80%;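 note: cells exposed for 96 hours before readout; 0% = vehicle DMSO and 100% = high DMSO killing control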); details: HTB85 osteosarcoma cells, drug combinations, stronger effect = higher value
# [14] = MDA-MB-436 breast carcinoma cell growth inhibition, synergistic combos for chromothripsis tumors, BGB or cisplatin combos (AID 1671458; call rule not given here;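 note: cells exposed for 96 hours; 0% = vehicle DMSO and 100% = killing by high DMSO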); details: MDA-MB-436 breast carcinoma growth inhibition, drug combinations, stronger effect = higher value
# [15] = growth inhibition of BT084 medulloblastoma cells, cell-based, ICGC_MB145, cisplatin and BGB IC40 combos (AID 1671461; in the data active = inhibition above about 80%;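 note: cells exposed to drugs for 96 hours; 0% = vehicle DMSO and 100% = high DMSO full killing control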); details: drug combinations, stronger effect = higher value
# [16] = growth inhibition of RCMB18 medulloblastoma cells, cell-based, cisplatin and BGB IC40 combos (AID 1671462; in the data active = inhibition above about 80%;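 note: cells exposed to compound for four days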); details: stronger effect = higher value
smiles,measurement,setting,value
O=C(O)[C@H](Cc1c[nH]c2ccccc12)N1C(=O)c2ccccc2C1=O,outcome,[1],inactive
same,outcome,[2],inactive
same,outcome,[3],inactive
same,outcome,[4],inactive
same,outcome,[5],inactive
same,fold change,"[6]; stronger effect = lower value, cell number ratio, induced over uninduced",0.96 (inactive)
same,fold change,[6]; measured here: relative caspase fold change +Dox/-Dox,0.441
same,cell count,"[6]; measured here: total cells with miR-34 induction, stronger effect = lower value",7740
same,cell count,[6]; measured here: total cells without miR-34 induction,8070
same,SSMD,[7],2.52
same,cell count,[7],7570
same,plate-normalised HSF1 focus index,[7],1.16 (inactive)
same,z-score,"[8]; MELAS cybrid survival, CellTiter-Glo 48 h, stronger effect = higher value",-0.375 (inactive)
same,z-score,"[8]; Rieske KO mouse fibroblast survival, CellTiter-Glo 72 h",-0.075
same,viability,"[9]; at 0.000305 µM, OCI-C5x cells, with rucaparib 10 µM, 100% = cells with rucaparib alone",113% (inactive)
same,viability,"[9]; at 0.000305 µM, OCI-C5x cells, without rucaparib",103% (inactive)
same,viability,"[9]; at 0.000305 µM, OCI-P5x cells, with rucaparib 20 µM, 100% = cells with rucaparib alone",84.4% (active)
same,viability,"[9]; at 0.000305 µM, OCI-P5x cells, without rucaparib",85.2% (active)
same,viability,"[9]; at 0.00122 µM, OCI-C5x cells, with rucaparib 10 µM, 100% = cells with rucaparib alone",126% (inactive)
same,viability,"[9]; at 0.00122 µM, OCI-C5x cells, without rucaparib",108% (inactive)
same,viability,"[9]; at 0.00122 µM, OCI-P5x cells, with rucaparib 20 µM, 100% = cells with rucaparib alone",92% (active)
same,viability,"[9]; at 0.00122 µM, OCI-P5x cells, without rucaparib",93.9% (active)
same,viability,"[9]; at 0.00488 µM, OCI-C5x cells, with rucaparib 10 µM, 100% = cells with rucaparib alone",118% (inactive)
same,viability,"[9]; at 0.00488 µM, OCI-C5x cells, without rucaparib",117% (inactive)
same,viability,"[9]; at 0.00488 µM, OCI-P5x cells, with rucaparib 20 µM, 100% = cells with rucaparib alone",89.2% (active)
same,viability,"[9]; at 0.00488 µM, OCI-P5x cells, without rucaparib",93.1% (active)
same,viability,"[9]; at 0.0195 µM, OCI-C5x cells, with rucaparib 10 µM, 100% = cells with rucaparib alone",116% (inactive)
same,viability,"[9]; at 0.0195 µM, OCI-C5x cells, without rucaparib",115% (inactive)
same,viability,"[9]; at 0.0195 µM, OCI-P5x cells, with rucaparib 20 µM, 100% = cells with rucaparib alone",91% (active)
same,viability,"[9]; at 0.0195 µM, OCI-P5x cells, without rucaparib",97.2% (active)
same,viability,"[9]; at 0.0781 µM, OCI-C5x cells, with rucaparib 10 µM, 100% = cells with rucaparib alone",109% (inactive)
same,viability,"[9]; at 0.0781 µM, OCI-C5x cells, without rucaparib",117% (inactive)
same,viability,"[9]; at 0.0781 µM, OCI-P5x cells, with rucaparib 20 µM, 100% = cells with rucaparib alone",87.1% (active)
same,viability,"[9]; at 0.0781 µM, OCI-P5x cells, without rucaparib",98.7% (active)
same,viability,"[9]; at 0.313 µM, OCI-C5x cells, with rucaparib 10 µM, 100% = cells with rucaparib alone",115% (inactive)
same,viability,"[9]; at 0.313 µM, OCI-C5x cells, without rucaparib",119% (inactive)
same,viability,"[9]; at 0.313 µM, OCI-P5x cells, with rucaparib 20 µM, 100% = cells with rucaparib alone",63.7% (active)
same,viability,"[9]; at 0.313 µM, OCI-P5x cells, without rucaparib",54.2% (active)
same,viability,"[9]; at 1.25 µM, OCI-C5x cells, with rucaparib 10 µM, 100% = cells with rucaparib alone",110% (inactive)
same,viability,"[9]; at 1.25 µM, OCI-C5x cells, without rucaparib",116% (inactive)
same,viability,"[9]; at 1.25 µM, OCI-P5x cells, with rucaparib 20 µM, 100% = cells with rucaparib alone",91.1% (active)
same,viability,"[9]; at 1.25 µM, OCI-P5x cells, without rucaparib",105% (inactive)
same,viability,"[9]; at 5 µM, OCI-C5x cells, with rucaparib 10 µM, 100% = cells with rucaparib alone",114% (inactive)
same,viability,"[9]; at 5 µM, OCI-C5x cells, without rucaparib",124% (inactive)
same,viability,"[9]; at 5 µM, OCI-P5x cells, with rucaparib 20 µM, 100% = cells with rucaparib alone",87.9% (active)
same,viability,"[9]; at 5 µM, OCI-P5x cells, without rucaparib",107% (inactive)
same,inhibition,"[10]; at 0.5 µM, stronger effect = higher value",-11.4% (inactive)
same,inhibition,"[10]; measured here: combination with BGB IC20, at 0.005 µM",-13.3%
same,inhibition,"[10]; measured here: combination with BGB IC40, at 0.005 µM",-16.5%
same,inhibition,"[10]; measured here: combination with BGB IC40, at 0.05 µM",-16.7%
same,inhibition,"[10]; measured here: combination with cisplatin, at 0.5 µM, stronger effect = higher value",-21.3%
same,inhibition,"[10]; measured here: combination with cisplatin, at 5 µM, stronger effect = higher value",-30.6%
same,inhibition,"[11]; BGB combo, at 5 µM",-27.5%
same,inhibition,[11]; at 0.5 µM,-36.3% (inactive)
same,inhibition,"[11]; cisplatin combo, at 5 µM",-28.6%
same,inhibition,"[11]; measured here: with BGB IC20 combination, at 0.5 µM",-35.8%
same,inhibition,"[11]; measured here: with cisplatin IC20 combination, at 0.5 µM",-38.5%
same,inhibition,"[11]; single agent, at 5 µM",-17%
same,inhibition,"[12]; BGB IC20 combo, at 0.005 µM",2.36%
same,inhibition,"[12]; BGB IC40 combo, at 0.005 µM",-26.6%
same,inhibition,"[12]; BGB IC40 combo, at 0.05 µM",4.66%
same,inhibition,[12]; at 0.5 µM,-28.2% (inactive)
same,inhibition,"[12]; cisplatin combo, at 0.05 µM",1.23%
same,inhibition,"[12]; cisplatin combo, at 0.5 µM",-24.8%
same,inhibition,"[12]; cisplatin combo, at 5 µM",-12.9%
same,inhibition,"[12]; measured here: 5 uM single agent, at 5 µM",3.99%
same,inhibition,[13]; at 0.5 µM,-21.8% (inactive)
same,inhibition,"[13]; measured here: with BGB IC20, at 0.5 µM",-19.3%
same,inhibition,"[13]; measured here: with BGB IC20, at 5 µM",-13.7%
same,inhibition,"[13]; measured here: with cisplatin IC20, at 0.5 µM",-26.1%
same,inhibition,"[13]; measured here: with cisplatin IC20, at 5 µM",-16.9%
same,inhibition,"[13]; single agent, at 5 µM",-18.1%
same,inhibition,[14]; at 0.5 µM,-15.2% (inactive)
same,inhibition,"[14]; measured here: BGB combination, at 0.5 µM",-12%
same,inhibition,"[14]; measured here: BGB combination, at 5 µM",-8.16%
same,inhibition,"[14]; measured here: cisplatin combination, at 0.5 µM",-19.2%
same,inhibition,"[14]; measured here: cisplatin combination, at 5 µM",-7.27%
same,inhibition,[15]; at 0.5 µM,-10.1% (inactive)
same,inhibition,"[15]; cisplatin combination, at 0.5 µM",-26.2%
same,inhibition,"[15]; cisplatin combination, at 5 µM",-3.75%
same,inhibition,"[15]; measured here: BGB IC40 combination 0.05 uM, at 0.05 µM",-4.25%
same,inhibition,"[15]; single agent, at 5 µM",-4.64%
same,inhibition,[16]; at 0.5 µM,-10.5% (inactive)
same,inhibition,"[16]; cisplatin combo, at 5 µM",-5.73%
same,inhibition,"[16]; measured here: BGB IC40 combination, at 0.05 µM",-15.4%
same,inhibition,"[16]; measured here: combination with cisplatin, at 0.5 µM",-22.8%
same,inhibition,"[16]; single agent, at 5 µM",-14.1%
